Values without a mark were called inactive. Records with an inconclusive call do not appear. Where a call stands in place of a potency, no number is given. The source made the active and inactive calls. Unless noted, the call rests on the fitted dose curve; in most records, active means well fitted curve in the direction sought with a large enough effect in the repeat runs; inconclusive means weak or mixed curves; inactive means no such curve, though single readings can be large; an effect the other way counts as inactive or inconclusive.
Legend:
[1] = qHTS assay to identify small molecule agonists of the sonic hedgehog signaling (Shh) pathway (AID 1259368; calls by dose curve;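 further: NIH/3T3-derived 3T3Gli1-Luc cells carrying a stable Gli1-driven firefly luciferase reporter; series mostly up to about 92 µM; nearly all actives have a fitted effect of over 15% in size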)
Procedure, shortened: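 Steps: seed 3T3 Gli1-Luc cells, incubate 4 hr at 37 C, pin-transfer compounds in DMSO alongside a positive control, incubate 24 hr, add luciferase detection reagent, wait 30 min at room temperature, read luminescence.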

[2] = qHTS assay to identify small molecule antagonists of the sonic hedgehog signaling (Shh) pathway (AID 1259369; calls by dose curve; further: nearly all actives have a fitted effect of over 45% in size)
Procedure, shortened: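 Inhibition of Shh signalling is measured as reduced Gli1-response-element firefly luciferase output in an NIH/3T3-derived stable reporter clone stimulated with conditioned medium for 24hr.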

[3] = biological target: Estrogen receptor beta (Homo sapiens) (UniProt Q92731); experiment: qHTS assay to identify small molecule agonists of the estrogen receptor beta (ER-beta) signaling pathway (AID 1259377; active means well fitted activation curve with a large enough effect in the signal ratio in the repeat runs, not every such curve was filed as active; the % refers to the signal ratio)
Sequence of Estrogen receptor beta (Homo sapiens) (Q92731 whole entry, looked up): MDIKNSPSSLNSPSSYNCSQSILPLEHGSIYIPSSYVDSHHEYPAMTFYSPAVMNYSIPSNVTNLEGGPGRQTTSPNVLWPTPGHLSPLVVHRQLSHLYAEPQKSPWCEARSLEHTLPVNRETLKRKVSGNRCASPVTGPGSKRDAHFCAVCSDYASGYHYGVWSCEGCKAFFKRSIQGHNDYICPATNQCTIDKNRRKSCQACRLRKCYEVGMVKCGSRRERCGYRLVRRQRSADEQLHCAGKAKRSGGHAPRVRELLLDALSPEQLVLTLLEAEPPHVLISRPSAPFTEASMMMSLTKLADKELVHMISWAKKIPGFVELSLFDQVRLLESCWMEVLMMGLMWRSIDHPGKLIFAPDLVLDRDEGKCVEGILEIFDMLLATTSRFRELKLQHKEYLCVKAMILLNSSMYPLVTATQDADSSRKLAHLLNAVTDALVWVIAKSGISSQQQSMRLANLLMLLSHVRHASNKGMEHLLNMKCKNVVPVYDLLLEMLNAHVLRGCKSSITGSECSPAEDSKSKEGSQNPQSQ
Procedure, shortened: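 In HEK293T cells bearing a UAS-beta-lactamase reporter under ER-beta control, DMSO-delivered compounds were incubated for 16 hr at 37C. Activity was detected as fluorescence 2 hours after LiveBLAzer B/G FRET substrate addition.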

[4] = biological target: Estrogen receptor beta (Homo sapiens) (UniProt Q92731); experiment: qHTS assay to identify small molecule antagonists of the estrogen receptor beta (ER-beta) signaling pathway (AID 1259378; active means well fitted inhibition curve with a large enough effect in the signal ratio in the repeat runs, not every such curve was filed as active; the % refers to the signal ratio)
Procedure, shortened: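 ER-beta-UAS-bla HEK293T (GripTite) cells in 2% charcoal-stripped FBS medium were preincubated 6 hr at 37C, dosed with compound, then stimulated with 1 nM E2 (final) for 16 hr; beta-lactamase reporter read by B/G FRET fluorescence after 2 hr substrate loading.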

[5] = qHTS assay to identify small molecule agonists of the androgen receptor (AR) signaling pathway in the presence of an antagonist - cell viability counter screen (AID 1259379);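 further: MDA-kb2 human breast cancer cells carrying an MMTV luciferase reporter; series mostly up to about 92 µM; nearly all actives have a fitted effect of over 25% in size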
Procedure, shortened: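 Fluorescence from CellTiter-Fluor, added after 15 hr and read 1 hr later, gave cell viability. Cells were MDA-kb2 exposed to compounds (15 concentrations) in the presence of 3.0uM nilutamide at 37C, 0% CO2.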

[6] = qHTS assay to identify small molecule agonists of the estrogen receptor beta (ER-beta) signaling pathway - cell viability counter screen (AID 1259380); further: nearly all actives have a fitted effect of over 30% in size; further: potency means the concentration at half of the fitted maximal effect
Procedure, shortened: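 Same-well viability counter screen. Cells: ER-beta-UAS-bla HEK293T, plated 6 hr before compound, in 2% charcoal-stripped FBS. Compound exposure 16 hr, 37C; viability by CellTiter-Glo luminescence after 30 min at room temperature.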

[7] = biological target: Androgen receptor (Homo sapiens) (UniProt P10275); experiment: qHTS assay to identify small molecule agonists of the androgen receptor (AR) signaling pathway in the presence of an antagonist (AID 1259381; calls by dose curve; further: nearly all actives have a fitted effect of over 15% in size)
Sequence of Androgen receptor (Homo sapiens) (P10275 whole entry, looked up): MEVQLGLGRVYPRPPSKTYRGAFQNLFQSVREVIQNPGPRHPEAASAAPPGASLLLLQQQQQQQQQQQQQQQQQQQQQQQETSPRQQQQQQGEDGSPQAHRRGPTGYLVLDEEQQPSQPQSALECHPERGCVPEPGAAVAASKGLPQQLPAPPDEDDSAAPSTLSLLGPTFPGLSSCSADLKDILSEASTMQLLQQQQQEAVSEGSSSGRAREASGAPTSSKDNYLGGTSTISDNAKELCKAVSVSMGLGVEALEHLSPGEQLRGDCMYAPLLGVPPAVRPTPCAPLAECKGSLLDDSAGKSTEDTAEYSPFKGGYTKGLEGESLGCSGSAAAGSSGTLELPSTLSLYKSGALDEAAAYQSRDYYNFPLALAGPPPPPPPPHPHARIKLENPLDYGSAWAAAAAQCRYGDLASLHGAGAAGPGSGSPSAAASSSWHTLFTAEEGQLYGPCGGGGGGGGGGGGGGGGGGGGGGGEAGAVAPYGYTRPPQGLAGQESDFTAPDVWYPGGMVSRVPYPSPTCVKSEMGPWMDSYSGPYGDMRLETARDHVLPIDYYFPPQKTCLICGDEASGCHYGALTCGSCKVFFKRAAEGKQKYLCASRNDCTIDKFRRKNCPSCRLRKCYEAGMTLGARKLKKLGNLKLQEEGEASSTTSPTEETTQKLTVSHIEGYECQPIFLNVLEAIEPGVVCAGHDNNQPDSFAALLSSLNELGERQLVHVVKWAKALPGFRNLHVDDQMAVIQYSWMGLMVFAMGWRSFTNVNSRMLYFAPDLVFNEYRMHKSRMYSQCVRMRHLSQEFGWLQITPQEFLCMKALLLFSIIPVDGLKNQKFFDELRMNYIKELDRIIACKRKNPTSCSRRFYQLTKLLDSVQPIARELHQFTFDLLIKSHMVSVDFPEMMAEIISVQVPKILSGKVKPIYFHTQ
Procedure, shortened: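 Cells are MDA-kb2 (human breast carcinoma, MMTV-luc, AR/GR responsive). Nilutamide is present at 3.0uM final throughout; compounds are added at 15 concentrations and incubated 16hr at 37C before ONE-Glo luminescence detection.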

[8] = qHTS assay to identify small molecule antagonists of the estrogen receptor beta (ER-beta) signaling pathway - cell viability counter screen (AID 1259382); further: series mostly up to about 92 µM; nearly all actives have a fitted effect of over 55% in size
Procedure, shortened: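 Following a 6 hr plating period, HEK293T cells carrying a UAS-driven beta-lactamase reporter under ER-beta control received compounds and 1nM E2 (final). After 16 hr at 37C and 2 hr substrate loading, CellTiter-Glo luminescence indicated viability.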

[9] = biological target: Estrogen receptor (Homo sapiens) (UniProt P03372); experiment: qHTS assay to identify small molecule agonists of the estrogen receptor alpha (ER-alpha) signaling pathway in the presence of an antagonist (AID 1259383; calls by dose curve; further: top concentration of the series differs between compounds; nearly all actives have a fitted effect of over 15% in size)
Sequence of Estrogen receptor (Homo sapiens) (P03372 whole entry, looked up): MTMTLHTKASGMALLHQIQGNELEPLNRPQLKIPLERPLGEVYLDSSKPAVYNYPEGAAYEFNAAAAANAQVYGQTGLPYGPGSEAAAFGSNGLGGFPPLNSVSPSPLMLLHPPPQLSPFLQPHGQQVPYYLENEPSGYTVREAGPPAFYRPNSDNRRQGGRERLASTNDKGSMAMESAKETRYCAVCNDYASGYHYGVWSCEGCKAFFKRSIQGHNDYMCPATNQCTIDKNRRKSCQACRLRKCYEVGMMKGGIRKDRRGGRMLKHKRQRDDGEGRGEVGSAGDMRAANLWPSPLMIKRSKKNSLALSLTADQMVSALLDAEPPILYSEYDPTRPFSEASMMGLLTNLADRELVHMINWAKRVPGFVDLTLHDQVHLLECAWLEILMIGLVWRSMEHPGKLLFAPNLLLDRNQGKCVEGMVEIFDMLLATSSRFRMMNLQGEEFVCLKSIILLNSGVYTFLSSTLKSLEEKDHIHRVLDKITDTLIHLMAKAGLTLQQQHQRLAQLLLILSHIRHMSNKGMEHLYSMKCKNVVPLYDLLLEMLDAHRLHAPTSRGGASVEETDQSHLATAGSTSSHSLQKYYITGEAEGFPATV
Procedure, shortened: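 Cells are hormone-deprived for 5 days (charcoal-stripped FBS, no phenol red), plated for 24hr, spiked with 10.0nM ICI-182,780, then dosed at 15 concentrations. After 22hr at 37C, ONE-Glo luminescence reports ERE-luciferase activity.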

[10] = qHTS assay to identify small molecule agonists of the estrogen receptor alpha (ER-alpha) signaling pathway in the presence of an antagonist - cell viability counter screen (AID 1259386);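 further: series mostly up to about 92 µM; cells exposed to compounds for 22 h at 37 °C before the viability read; nearly all actives have a fitted effect of over 30% in size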
Procedure, shortened: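 Cells are starved of estrogens for 5 days in charcoal-stripped serum, seeded for 24hr and co-treated with ICI-182,780 (10.0nM final) and test compounds. After 22hr at 37C, viability is read as CellTiter-Fluor fluorescence.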

[11] = biological target: Progesterone receptor (Homo sapiens) (UniProt P06401); experiment: qHTS assay to identify small molecule agonists of the progesterone receptor (PR) signaling pathway (AID 1346784; calls by dose curve; further: nearly all actives have a fitted effect of over 30% in size)
Sequence of Progesterone receptor (Homo sapiens) (P06401 whole entry, looked up): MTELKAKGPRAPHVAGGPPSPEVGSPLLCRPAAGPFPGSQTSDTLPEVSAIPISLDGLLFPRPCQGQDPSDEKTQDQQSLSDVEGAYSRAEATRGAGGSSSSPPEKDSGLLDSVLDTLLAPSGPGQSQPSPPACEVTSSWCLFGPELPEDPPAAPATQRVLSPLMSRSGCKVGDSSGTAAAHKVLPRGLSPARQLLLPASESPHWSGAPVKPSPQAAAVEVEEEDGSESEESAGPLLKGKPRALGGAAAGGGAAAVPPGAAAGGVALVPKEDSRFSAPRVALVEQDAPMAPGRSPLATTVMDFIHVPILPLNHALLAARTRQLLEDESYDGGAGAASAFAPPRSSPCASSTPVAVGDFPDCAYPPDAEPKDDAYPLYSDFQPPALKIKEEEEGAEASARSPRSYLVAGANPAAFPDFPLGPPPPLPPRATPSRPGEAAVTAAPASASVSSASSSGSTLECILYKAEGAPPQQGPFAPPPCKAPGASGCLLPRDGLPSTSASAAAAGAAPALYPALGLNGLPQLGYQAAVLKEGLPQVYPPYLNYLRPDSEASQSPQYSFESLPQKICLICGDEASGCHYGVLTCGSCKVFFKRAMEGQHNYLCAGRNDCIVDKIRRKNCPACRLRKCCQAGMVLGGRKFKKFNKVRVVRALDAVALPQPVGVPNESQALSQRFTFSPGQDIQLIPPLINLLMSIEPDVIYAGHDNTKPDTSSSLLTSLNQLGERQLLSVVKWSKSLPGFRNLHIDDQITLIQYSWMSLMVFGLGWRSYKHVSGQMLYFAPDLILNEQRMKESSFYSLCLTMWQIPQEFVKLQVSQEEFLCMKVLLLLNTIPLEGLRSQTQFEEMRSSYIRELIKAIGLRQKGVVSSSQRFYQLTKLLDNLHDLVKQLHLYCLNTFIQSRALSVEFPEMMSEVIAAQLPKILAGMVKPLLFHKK
Procedure, shortened: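 Using charcoal-stripped serum (2%) to limit endogenous steroids, PR-UAS-bla HEK 293T cells received compounds for 16 hr at 37C after 6 hr plating; beta-lactamase FRET fluorescence was recorded following 2 hr substrate loading at room temperature.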

[12] = biological target: Progesterone receptor (Homo sapiens) (UniProt P06401); experiment: qHTS assay to identify small molecule antagonists of the progesterone receptor (PR) signaling pathway (AID 1346795; active means well fitted inhibition curve with a large enough effect in the signal ratio in the repeat runs, not every such curve was filed as active; the % refers to the signal ratio)
Procedure, shortened: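 Inhibition of R5020-induced (1 nM final) beta-lactamase reporter signal in PR-UAS-bla HEK293T cells was scored by FRET fluorescence after overnight (16 hr) compound treatment.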

[13] = qHTS assay to identify small molecule antagonists of the progesterone receptor (PR) signaling pathway - cell viability counter screen (AID 1346798); further: series mostly up to about 92 µM; nearly all actives have a fitted effect of over 50% in size
Procedure, shortened: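 ATP content as viability readout: CellTiter-Glo luminescence, 30 min room temperature, in PR-UAS-bla HEK293T cells after 16 hr compound/R5020 treatment at 37C and 5% CO2.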

[14] = qHTS assay to identify small molecule agonists of the progesterone receptor (PR) signaling pathway - cell viability counter screen (AID 1346799; calls by dose curve; further: nearly all actives have a fitted effect of over 45% in size)
Procedure, shortened: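 Cytotoxicity in PR-bla HEK293T cells: 16 h compound, 37C; CellTiter-Glo added post-FRET read; luminescence after 30 min RT.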

[15] = qHTS assay to identify small molecule antagonists of the TGF-beta/Smad signaling pathway - cell viability counter screen (AID 1346824); further: nearly all actives have a fitted effect of over 50% in size
Procedure, shortened: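 SBE-bla HEK 293T cells were plated overnight at 37 C, then given compounds in DMSO plus TGF-beta1 (added as 0.25 ng/mL solution) for 5 hr. After the bla read, CellTiter-Glo was added to the same wells and luminescence read after 30 min at room temperature.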

[16] = qHTS assay to identify small molecule agonists of the TGF-beta/Smad signaling pathway - cell viability counter screen (AID 1346829); further: top concentration of the series differs between compounds; nearly all actives have a fitted effect of over 45% in size
Procedure, shortened: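 After overnight seating at 37 C and 5% CO2, reporter cells got compounds for 5 hr and FRET substrate for 2 hr; cell viability then came from CellTiter-Glo luminescence.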

[17] = qHTS assay to identify small molecule agonists of the TGF-beta/Smad signaling pathway (AID 1346859; active means well fitted activation curve with a large enough effect in the signal ratio in the repeat runs, not every such curve was filed as active; the % refers to the signal ratio; further: series mostly up to about 77 µM)
Procedure, shortened: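 Stable Smad binding element-beta-lactamase HEK 293T cells; 5 hr compound exposure at 37 C under 5% CO2; 2 hr room-temperature substrate step; fluorescence excited at 405 nm, collected at 460 nm and 530 nm.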

[18] = qHTS assay to identify small molecule agonists or antagonists of the thyroid stimulating hormone receptor (TSHR) signaling pathway - wild type cell line counter screen (AID 1259384; calls by dose curve)
Procedure, shortened: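 Wild-type HEK293 cells were plated 18 h at 37 C/5% CO2, pin-dosed with compound plus Ro20-1724 medium, held 30 min at room temperature, then given cAMP-d2 and anti-cAMP-cryptate; fluorescence was read after 1 h. Fifteen concentrations, triplicate.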

[19] = biological target: Thyrotropin receptor (Homo sapiens) (UniProt P16473); experiment: qHTS assay to identify small molecule antagonists of the thyroid stimulating hormone receptor (TSHR) signaling pathway (AID 1259385; calls by dose curve; further: nearly all actives have a fitted effect of over 20% in size; further: potency means the concentration at half of the fitted maximal effect)
Sequence of Thyrotropin receptor (Homo sapiens) (P16473 whole entry, looked up): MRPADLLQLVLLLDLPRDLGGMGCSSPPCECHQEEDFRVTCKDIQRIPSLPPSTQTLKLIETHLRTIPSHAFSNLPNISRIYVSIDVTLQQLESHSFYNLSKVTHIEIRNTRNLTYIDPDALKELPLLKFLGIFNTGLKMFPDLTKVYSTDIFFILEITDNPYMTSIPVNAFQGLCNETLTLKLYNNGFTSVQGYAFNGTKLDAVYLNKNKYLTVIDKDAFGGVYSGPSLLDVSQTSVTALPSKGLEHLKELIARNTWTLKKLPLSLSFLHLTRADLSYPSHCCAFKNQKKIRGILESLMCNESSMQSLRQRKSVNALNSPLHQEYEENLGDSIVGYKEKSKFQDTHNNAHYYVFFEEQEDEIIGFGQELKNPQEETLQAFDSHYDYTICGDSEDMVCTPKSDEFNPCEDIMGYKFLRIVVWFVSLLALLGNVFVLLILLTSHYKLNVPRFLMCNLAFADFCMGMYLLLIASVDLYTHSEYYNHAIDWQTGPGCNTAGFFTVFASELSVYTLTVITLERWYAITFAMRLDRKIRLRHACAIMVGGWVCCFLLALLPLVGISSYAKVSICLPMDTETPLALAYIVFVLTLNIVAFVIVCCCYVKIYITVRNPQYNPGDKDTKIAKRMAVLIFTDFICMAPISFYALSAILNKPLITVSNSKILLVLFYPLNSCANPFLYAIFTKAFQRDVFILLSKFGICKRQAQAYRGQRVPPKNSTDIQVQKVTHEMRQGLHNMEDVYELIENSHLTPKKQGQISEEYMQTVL
Procedure, shortened: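 TSHR-HEK293 cells were plated and held 18 h at 37C/5% CO2, then given compound plus Ro20-1724 and stimulated with TSH at 1.5 ng/mL final. After 30 min at room temperature, cAMP was detected with cAMP-d2/anti-cAMP-cryptate (1 h) by fluorescence.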

[20] = biological target: Thyrotropin-releasing hormone receptor (Homo sapiens) (UniProt P34981); experiment: qHTS assay to identify small molecule antagonists of the thyrotropin-releasing hormone receptor (TRHR) signaling pathway (AID 1346877; active means well fitted inhibition curve with a large enough effect in the repeat runs, not every such curve was filed as active; further: series mostly up to about 51 µM)
Sequence of Thyrotropin-releasing hormone receptor (Homo sapiens) (P34981 whole entry, looked up): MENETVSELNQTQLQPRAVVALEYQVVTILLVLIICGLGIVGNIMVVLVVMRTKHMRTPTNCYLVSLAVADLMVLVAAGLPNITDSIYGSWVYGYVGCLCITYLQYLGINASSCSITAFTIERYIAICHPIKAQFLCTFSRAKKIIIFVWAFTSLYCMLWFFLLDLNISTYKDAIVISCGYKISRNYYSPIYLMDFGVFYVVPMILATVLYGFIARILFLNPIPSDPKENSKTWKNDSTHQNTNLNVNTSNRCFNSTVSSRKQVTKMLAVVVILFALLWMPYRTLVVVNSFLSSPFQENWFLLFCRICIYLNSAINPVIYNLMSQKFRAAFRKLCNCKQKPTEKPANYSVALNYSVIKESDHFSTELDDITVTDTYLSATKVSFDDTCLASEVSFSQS
Procedure, shortened: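 Cells (TRHR-HEK293) are plated and kept 18 h at 37 °C/5% CO2. A calcium-sensitive dye is added for 2 h, compound follows for 5 min at room temperature, and TRH is then given at 1 nM final.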

Row | Structure (SMILES) | Potency [1] | Potency [2] | Potency [3] | Potency [4] | Potency [5] | Potency [6] | Potency [7] | Potency [8] | Potency [9] | Potency [10] | Potency [11] | Potency [12] | Potency [13] | Potency [14] | outcome [15] | outcome [16] | outcome [17] | outcome [18] | Potency [19] | outcome [20]
1 | CCN(CC)CCNC(=O)c1ccc(NC(C)=O)cc1 | inactive | inactive | inactive | inactive | inactive | inactive | inactive | inactive | inactive | inactive | inactive | inactive | inactive | inactive | inactive | inactive | inactive |  |  | 
2 | C[Si](NC1CCCCC1)(NC1CCCCC1)NC1CCCCC1 | inactive | inactive | inactive | inactive | inactive | 27.3 µM (active) |  |  | inactive | inactive | inactive |  |  |  | inactive | inactive | inactive | inactive | inactive | inactive
3 | CCC(C)=O | inactive | inactive | inactive | inactive | inactive | inactive |  | inactive |  | inactive |  |  | inactive | inactive | inactive | inactive | inactive |  |  | inactive
4 | O=C(Nc1ccccc1)Nc1ccccc1 | inactive | inactive | inactive | inactive | inactive |  |  | inactive | inactive | inactive | inactive |  | inactive |  | inactive | inactive | inactive |  |  | 
5 | CN1CCCN=C1/C=C/c1cccs1 | inactive | inactive | inactive | inactive | inactive | inactive |  | inactive | inactive | inactive | inactive | inactive | inactive |  | inactive | inactive | inactive | inactive | inactive | 
6 | O=C1NCCN1 | inactive | inactive | inactive | inactive | inactive | inactive |  | inactive | inactive | inactive | inactive | inactive | inactive |  | inactive | inactive | inactive | inactive | inactive | 
7 | CC(=O)Nc1ccc(N)cc1 | inactive | inactive | inactive | inactive | inactive | inactive | inactive | inactive | inactive | inactive | inactive | inactive | inactive | inactive | inactive | inactive | inactive | inactive | inactive | 
8 | CCCCCCCCCCCCCCC[C@H](O)[C@@H](N)CO | inactive | inactive | inactive | inactive | inactive | inactive |  | inactive |  | inactive | inactive |  |  |  | inactive | inactive | inactive | inactive | 26.6 µM (active) | inactive
